Reference: PubChem BioAssay AID720591 (Broad Institute, 2013)
The campaign covered roughly 1,200 compounds. About 60 (5%) were called active. Inconclusive results (about 1%) are left out.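 The calls were made as follows: active = Decreasing signal and fitted IC50 at most twice the top valid tested dose; inconclusive = Bad fit or a level curve showing 30 to 70% inhibition; inactive = the rest.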 The list is a sample of the results. Potency and affinity values are given separately.

biological target: NAD-dependent protein deacylase sirtuin-5, mitochondrial (Homo sapiens) (UniProt Q9NXA8); assay: SIRT5 desuccinylase inhibitors, dose response, biochemical, fluorescence imaging, cherry-pick, set 5 (AID 720591); details: Purified SirT5, succinyl-peptide AMC, trypsin-coupled fluorescence; series mostly up to 15 µM; activity change, negative = inhibition: at the top concentration;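 also: 0% = median of neutral control wells and -100% = median of positive control wells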
Sequence (Q9NXA8 whole entry, looked up): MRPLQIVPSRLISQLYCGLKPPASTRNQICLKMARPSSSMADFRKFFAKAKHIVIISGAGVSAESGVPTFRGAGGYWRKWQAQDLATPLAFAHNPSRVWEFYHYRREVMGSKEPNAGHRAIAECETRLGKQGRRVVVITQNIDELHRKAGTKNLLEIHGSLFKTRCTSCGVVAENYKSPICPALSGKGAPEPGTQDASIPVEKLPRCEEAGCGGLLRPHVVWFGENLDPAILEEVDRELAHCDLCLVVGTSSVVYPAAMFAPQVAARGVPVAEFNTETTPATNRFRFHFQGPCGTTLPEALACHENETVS

Activity change, negative = inhibition, inactive:
Cc1ccc(S(=O)(=O)c2nc(Cc3ccccc3)oc2N2CCOCC2)cc1 -13.3%, Cc1ccc(C(C(=O)NC(C)(C)C)N(C(=O)CCC(=O)Nc2ccccn2)c2ccccc2F)cc1 (stereo not given) -3.12%, CO/N=C(\C(=O)N[C@@H]1C(=O)N2C(C(=O)O)=C(COC(C)=O)CS[C@H]12)c1csc(N)n1 (stereo in doubt) -15.9%, Cc1ccc(-c2ccc(=O)n(CC(=O)Nc3ccc4c(c3)OCCO4)n2)cc1 16.6%, COc1ccc(N2CCN(C(=O)CN(C)S(=O)(=O)c3cc(C)ccc3OC)CC2)cc1 -6.06%, N[C@@H](CO)c1nnc([C@H](Cc2ccc(O)cc2)NC(=O)C2CCNCC2)o1 -9.88%, O=S(=O)(CCc1ccncc1)c1ccc(Cl)cc1 7.83%, NCC(O)CN(c1ccccc1)c1ccccc1 (stereo not given) 0.799%, O=C(c1cccc(F)c1)N1CCCC(C(=O)N2CCCCCC2)C1 (stereo not given) 16.1%, O=C(c1cccc(F)c1)N1CCCC(C(=O)N2CCCCC2)C1 (stereo not given) -26.3%, CC(=O)Nc1ccc(S(=O)(=O)Nc2ccc(-n3cnnn3)cc2)cc1 -11.7%, O=C(Nc1ccc(F)cc1)C1CC(=O)n2ncnc2N1 (stereo not given) -19.7%, C[C@H](CO)N1C[C@H](C)[C@@H](CN(C)Cc2ccccn2)Oc2ncc(Br)cc2C1=O -20.5%, Cc1csc(NC(=O)CSc2sc3c(O)cc(=O)[nH]c3c2C#N)n1 -33.2%, N#Cc1c(SCC(=O)Nc2nccs2)sc2c(O)cc(=O)[nH]c12 -20.5%, CC(=O)N1N=C(N)SC12CCCC2 -1.47%, C[C@H]1CN([C@@H](C)CO)C(=O)c2cc(Br)cnc2O[C@H]1CN(C)C(=O)c1ccccn1 24.1%, C[C@@H]1CN([C@H](C)CO)C(=O)CCCn2nncc2CO[C@H]1CN(C)C(=O)Nc1cccc2ccccc12 11.2%, CC(C)NC(=O)N(C)C[C@@H]1OCc2cnnn2CCCC(=O)N([C@@H](C)CO)C[C@H]1C 10.8%, Cc1ccnc(NS(=O)(=O)c2ccc(NC(=O)Cc3ccc(F)cc3)cc2)n1 18%, Cc1noc(C)c1COc1ccc(C(=O)N2CCN(S(=O)(=O)c3cccc(F)c3)CC2)cc1 -6.62%, COc1ccc(NC(=O)CN(c2ccc(Cl)cc2)S(C)(=O)=O)cc1OC 3.15%, O=C(COC(=O)CC1CC2CCC1C2)NCc1ccccc1 (stereo not given) 15.9%, O=C(COC(=O)CC1CC2CCC1C2)Nc1ccc(F)cc1 (stereo not given) 6.05%, COc1ccccc1OCCSc1nc2ccccc2n1CC(O)CO (stereo not given) -18.9%, COc1cc(C(=O)NCCCc2nc3ccccc3n2Cc2cc(C)ccc2C)cc(OC)c1OC 9.81%, c1ccc(CCc2nc(-c3ccc(-n4cccc4)cc3)no2)cc1 16.5%, Cc1ccc(-c2noc(CN(C)C(=O)c3ccc(Br)o3)n2)cc1 -17.4%, Cc1ccc(CNC(=O)C2CCCN(S(=O)(=O)N3CC(C)CC(C)C3)C2)cc1 (stereo not given) -20.4%, O=C(COc1ccccc1)Nc1ncn[nH]1 -8.98%, COc1cc(C)c(CN2CCN(CC(=O)Nc3ccccc3C(=O)NC3CC3)CC2)cc1OC -25.6%, O=C1CCC(C(=O)N2CCCCCC2)CN1Cc1cccc(C(F)(F)F)c1 (stereo not given) -29.3%, CCOC(=O)c1c(C)[nH]c(C)c1C(=O)COC(=O)c1cc2ccccc2cc1O 7.04%, CCOC(=O)c1c(C)[nH]c(C)c1C(=O)COC(=O)c1cccc(C)c1O -9.02%, CCOc1ccc(CCNC(=O)Cn2nc(C)c3c(C)n(-c4ccccc4)nc3c2=O)cc1 -21.5%, COC(=O)[C@]12CCCCC=C1N(Cc1cccc3ccccc13)C(=O)[C@H](CC(=O)NCC1CCCCC1)C2 -6.36%, CC1=C(C(=O)N2CCOCC2)CC(CC(=O)NCC2CCCCC2)C(=O)N1CCC1=CCCCC1 (stereo not given) 31.4%, NC(=O)c1ccc(NC(=O)CCCc2nc(-c3ccccc3Cl)no2)cc1 -28.1%, Cc1ccc2c(c1)CO[C@@]21O[C@H](CCO)C[C@H](O)[C@H]1O 3.11%, Cc1cccc(NC(=O)C2CCN(C(=O)c3ccco3)CC2)c1C -16.4%, Cc1ccc(NC(=O)C2CCN(C(=O)c3ccco3)CC2)cc1 12%, CC(C)CCN1CCN(Cc2cnc(N3CCCC3)s2)CC1CCO (stereo not given) 10.1%, O=C(Cc1cccs1)N1CCN(S(=O)(=O)c2ccc(Cl)c(C(F)(F)F)c2)CC1 -18.7%, C/C(N)=C(/C#N)C(=O)CSc1nnc(Nc2ccccc2)s1 -26.5%, Cc1ccc(OCCSc2nc3ccccc3n2CCC(=O)O)cc1 -29.2%, CCSc1nnc(NC(=O)Cc2ccc(OC)cc2)s1 -29.4%, CCc1ccc(S(=O)(=O)c2ccc(-n3nc(C)cc3N)cc2)cc1 21.2%, c1ccc(CCn2nnc3ccccc32)cc1 16.6%, CCOC(=O)c1c(-c2ccc(C)cc2)csc1NC(=O)CCN1CC(C)OC(C)C1 (stereo not given) 10.9%, CC1C(=O)N2CCCc3cc(S(=O)(=O)N4CCCCC4)cc1c32 (stereo not given) 10.4%, CCCCNC(=O)CC1C(=O)N(Cc2ccccc2)C(C)c2nc3ccccc3n21 (stereo not given) -23.2%, CCCNC(=O)CC1C(=O)N(Cc2ccccc2)C(C)c2nc3ccccc3n21 (stereo not given) -35.5%, CCCCCCN1CCN(C2CN(C3CCCCC3)S(=O)(=O)C2)CC1 (stereo not given) 24.6%, CCN(c1ccccc1)S(=O)(=O)c1nnc(NC(=O)C(C)(C)C)s1 -1.58%, COc1ccc(C(CNC(=O)c2cccc(S(=O)(=O)N3CCCCC3)c2)N2CCCC2)cc1 (stereo not given) -22.6%
